A selection: hits, their analogues and other compounds. The true share with any hit is near 6.8%.
Pf Dd2 growth – P. falciparum Dd2 growth inhibition; SYBR Green, 72 h; stronger effect = lower value; AID 1159554; 94,000 compounds, 2.3% hits; activity change, % at 10 µM; in the data active = activity change below about -80%
Tcruzi prolif – inhibitors of T. cruzi proliferation; T. cruzi beta-gal in NIH3T3, GalScreen luminescence, 90 h; inhibition, % at 8.34 µM; 77,000 compounds, 5.9% hits;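 active = mean inhibition above about 93%, with at least 55% of replicates each passing it, limit read from the data, passing the limit was not always enough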
C diff HTS – C. difficile growth inhibition | Clostridium difficile clinical isolate growth, OD600, 24 h; stronger effect = lower value | 86,000 compounds, 0.25% hits | growth activity, negative = inhibition, % at 16 µg/mL (by protocol) | AID 1259249;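 active = mean growth activity at or below -80% and every replicate also at or below -80%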;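 also: 0% = DMSO wells and -100% = levofloxacin 16 µg/mL wells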
Numbers without * were called inactive; ! = a repeat was not active.

CN(C)CC(=O)N1[C@@H](C#N)[C@@H](c2ccc(C#CC3CCCC3)cc2)[C@@H]1CO was read as Pf Dd2 growth 9, Tcruzi prolif 92 and C diff HTS 14.
`C[C@@H]1CN([C@H](C)CO)C(=O)c2cc(NC(=O)C3CCCCC3)ccc2O[C@@H](C)CCCCO[C@H]1CN(C)S(=O)(=O)c1ccccc1` gave Pf Dd2 growth -67, Tcruzi prolif 27 and C diff HTS -4.
`Cc1ccc(S(=O)(=O)N(C)C[C@@H]2OCCCC[C@H](C)Oc3ccc(NC(=O)Nc4ccc(C(F)(F)F)cc4)cc3C(=O)N([C@@H](C)CO)C[C@@H]2C)cc1` gave Pf Dd2 growth -85* and C diff HTS 4.
For C[C@H]1CN([C@@H](C)CO)C(=O)CCCn2nncc2CO[C@@H]1CN(C)C(=O)Nc1ccc(N2CCCCC2)cc1 the results were Pf Dd2 growth -90*!, Tcruzi prolif 8 and C diff HTS -3.
For C[C@H]1CN([C@@H](C)CO)C(=O)Cc2cc(NS(C)(=O)=O)ccc2O[C@H]1CN(C)Cc1ccc(C(=O)O)cc1 the results were Pf Dd2 growth 21, Tcruzi prolif 44 and C diff HTS 4.
CN1CCN(C(=O)C[C@@H]2CC[C@@H](NC(=O)Cc3ccccn3)[C@H](CO)O2)CC1 was read as Pf Dd2 growth 8 and Tcruzi prolif 24.
C[C@H]1CN([C@@H](C)CO)S(=O)(=O)c2ccc(-c3ccccc3F)cc2O[C@H]1CN(C)C was read as Pf Dd2 growth -11, Tcruzi prolif 64 and C diff HTS 4.
Screening CCCC(=O)Nc1ccc2c(c1)OC[C@@H](C)N(Cc1nccs1)C[C@H](C)[C@@H](OC)CN(C)C2=O returned Pf Dd2 growth 2 and Tcruzi prolif 45.
O=C(c1cccc(F)c1)N1CCCCN2[C@@H](CO)[C@@H](c3ccc(-c4cccnc4)cc3)[C@@H]2C1 was read as Pf Dd2 growth 5, Tcruzi prolif 8 and C diff HTS -5.
For Cc1ccc(-c2ccc3c(c2)O[C@@H](CN(C)C(=O)C2CCC2)[C@@H](C)CN([C@@H](C)CO)S3(=O)=O)cc1 the results were Pf Dd2 growth -46, Tcruzi prolif 31 and C diff HTS 6.
Screening C[C@@H]1CN([C@H](C)CO)C(=O)c2cc(NC(=O)c3ccccc3)ccc2O[C@@H](C)CCCCO[C@@H]1CN(C)S(=O)(=O)c1ccc(Cl)cc1 returned Pf Dd2 growth -82*, Tcruzi prolif 94 and C diff HTS 11.
OC[C@H]1[C@H](c2ccccc2)C2(CN(Cc3ccccc3F)C2)N1Cc1ccccc1F was read as Pf Dd2 growth -93* and C diff HTS 22.
For COc1ccc(S(=O)(=O)Nc2ccc3c(c2)C(=O)N([C@@H](C)CO)C[C@@H](C)[C@H](CN(C)CC2CC2)OCCCC[C@H](C)O3)cc1 the results were Pf Dd2 growth -41, Tcruzi prolif 17 and C diff HTS -6.
COc1ccccc1C#Cc1ccc([C@@H]2[C@@H](C#N)N(C(=O)C3CC3)[C@@H]2CO)cc1 was read as Pf Dd2 growth -3, Tcruzi prolif 80 and C diff HTS -2.
For C[C@H](CO)N1C[C@H](C)[C@@H](CN(C)S(=O)(=O)c2ccc(Cl)cc2)OCc2ccccc2-c2c(n(C)c3ccccc23)C1=O the results were Pf Dd2 growth -85* and Tcruzi prolif 81.
C[C@H](CO)N1C[C@H](C)[C@@H](CN(C)Cc2ccc(-c3ccccc3)cc2)Oc2ccc(NC(=O)Nc3ccc(C(F)(F)F)cc3)cc2C1=O was read as Pf Dd2 growth -85*, Tcruzi prolif inconclusive and C diff HTS 12.
Screening C[C@H]1CN([C@@H](C)CO)C(=O)c2cc(C#CC3CC3)cnc2O[C@H]1CN(C)C(=O)c1ccc(F)cc1 returned Pf Dd2 growth 13, Tcruzi prolif 57 and C diff HTS 2.
O=C(C[C@@H]1CC[C@H]2[C@@H](COC[C@@H](O)CN2C(=O)Nc2ccc(C(F)(F)F)cc2)O1)NCC1CCCCC1 was read as Pf Dd2 growth 7 and C diff HTS -100*!.
For CCCN(C)C[C@H]1Oc2cc(-c3ccccc3OC)ccc2S(=O)(=O)N([C@H](C)CO)C[C@H]1C the results were Pf Dd2 growth -64, Tcruzi prolif 13 and C diff HTS -3.
`COc1ccc(C(=O)Nc2ccc3c(c2)C(=O)N(C)[C@H]2CC[C@H](CC(=O)NCC4CC4)O[C@H]2CO3)cc1` gave Tcruzi prolif 27 and C diff HTS -8.
